Laboratory results as given in paper PMC5540273 (PLoS ONE, 2017).

How the values were obtained:
Settings in all cases: concentration: 1 μM, replicates: in singlicate; n = 1
[1] = system: CSK
[2] = system: CSNK1A1L
[3] = system: CSNK1A1
[4] = system: CSNK1D
[5] = system: CSNK1E
[6] = system: CSNK1G1
[7] = system: CSNK1G2
[8] = system: CSNK1G3
[9] = system: CSNK2A1
[10] = system: CSNK2A2
[11] = system: T1, CTK
T1 construct: gene MATK

[12] = system: DAPK1
[13] = system: DAPK2
[14] = system: DAPK3
[15] = system: T2, DCAMKL1
T2 construct: gene DCLK1

[16] = system: T3, DCAMKL2
T3 construct: gene DCLK2

[17] = system: T4, DCAMKL3
T4 construct: gene DCLK3

[18] = system: DDR1
[19] = system: DDR2
[20] = system: T5, DLK
T5 construct: gene MAP3K12
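Further: KINOMEscan kinase panel screen.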

SMILES | %Inh [1] | %Inh [2] | %Inh [3] | %Inh [4] | %Inh [5] | %Inh [6] | %Inh [7] | %Inh [8] | %Inh [9] | %Inh [10] | %Inh [11] | %Inh [12] | %Inh [13] | %Inh [14] | %Inh [15] | %Inh [16] | %Inh [17] | %Inh [18] | %Inh [19] | %Inh [20]
FC(F)(F)c1ccccc1-c1cc(-c2c[nH]nc2-c2ccccn2)ccn1 [GW679396] | 0% | 3% | 0% | 36% | 23% | 16% | 0% | 24% | 7% | 17% | 0% | 0% | 9% | 23% | 6% | 0% | 2% | 68% | 2% | 32%
Fc1ccc(-c2nn3cccc(F)c3c2-c2ccncc2)cc1 [GW475620] | 0% | 30% | 69% | 94% | 96.2% | 16% | 2% | 24% | 11% | 9% | 0% | 0% | 0% | 5% | 0% | 0% | 10% | 47% | 39% | 15%
CNC(=O)c1ccc(C)c(-n2c(C)cc(OCc3ccc(F)cc3F)c(Br)c2=O)c1 | 0% | 0% | 4% | 0% | 6% | 0% | 0% | 25% | 0% | 0% | 0% | 0% | 0% | 0% | 0% | 0% | 0% | 0% | 0% | 0%
COc1nccc(-c2c(-c3ccc(F)cc3)ncn2CCCN2CCOCC2)n1 [SB-282852] | 0% | 45% | 44% | 31% | 29% | 0% | 0% | 53% | 0% | 9% | 22% | 5% | 0% | 22% | 35% | 0% | 11% | 0% | 35% | 18%
O=C(Nc1n[nH]c2cc(-c3ccsc3)ccc12)C1CC1 [SB-732932] | 0% | 17% | 0% | 0% | 0% | 24% | 0% | 0% | 29% | 52% | 32% | 4% | 41% | 40% | 0% | 0% | 74% | 0% | 0% | 0%
NS(=O)(=O)c1cccc(N/C=C2\C(=O)Nc3ccc(S(=O)(=O)Cc4c(Cl)cccc4Cl)cc32)c1 [GSK398099] | 0% | 11% | 0% | 12% | 18% | 12% | 0% | 28% | 0% | 19% | 0% | 100% | 1% | 21% | 38% | 10% | 0% | 0% | 0% | 52%
Cc1ccc(NC(=O)Nc2ccccc2F)cc1-c1ccc(C(=O)Nc2ccncc2)cc1 [GSK1398477] | 0% | 20% | 0% | 12% | 16% | 18% | 32% | 28% | 19% | 18% | 0% | 0% | 17% | 0% | 0% | 40% | 26% | 97% | 55% | 0%
COc1ccc(-c2coc3ccc(-c4nnc(C)o4)cc23)cc1 | 0% | 0% | 0% | 0% | 0% | 4% | 1% | 0% | 0% | 15% | 0% | 0% | 1% | 0% | 15% | 0% | 13% | 0% | 0% | 0%
